# Measured values from PubChem BioAssay (NCI).
# This is part of a sample that, as a whole, favours compounds with a hit. Of some 83,000 tested, about 20% had one in any assay.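 A percent growth of 40 corresponds to 60% growth inhibition; 0 means no net growth; -100 means all cells died. Active threshold: below 10.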 Values without a mark were called inactive. Calls of active or inactive are those of the source.
# Tested on: MDA-MB-468 breast
# Assay: NCI-60 one-dose screen, 48 h (100 = growth as untreated, 0 = no growth, -100 = all killed)
# Settings: 10 µM unless noted
row,SMILES,growth
1,CC(c1ccccc1)N(C)C (stereo not given),86%
2,CCC(C)C1NC(=O)C(CCNCS(=O)(=O)O)NC(=O)C(NC(=O)C(CCNCS(=O)(=O)O)NC(=O)C(NC(=O)C(CCNCS(=O)(=O)O)NC(=O)CCCCC(C)C)C(C)O)CCNC(=O)C(C(C)O)NC(=O)C(CCNCS(=O)(=O)O)NC(=O)C(CCNCS(=O)(=O)O)NC(=O)C(C(C)CC)NC1=O (stereo not given),16%
3,CCOC(=O)N1CCN(CCCCl)CC1,97.4%
4,COC1OCC(O)C(O)C1O (stereo not given),100%
5,CC12CCC3c4ccc(O)cc4CCC3C1CCC2=O (stereo not given),96.4%
6,C/C(Cc1ccc(Cl)cc1)=C(\c1ccc(OCCN2CCCCCC2)cc1)c1ccc(OC(=O)Cc2ccccc2)cc1,69%
7,COc1cnccc1-c1nc2ccc3[nH]ncc3c2c2c1CCCC2,39.6%
8,C=C1CCC2C(C)(CO)C(O)CCC2(C)C1CC(NCc1ccccc1)C1=CCOC1=O (stereo not given),98.9%
9,O=C(CCl)NC1c2ccccc2Oc2ccccc21,71.5%
10,COc1ccc(-c2nnc(N3CCN(C(=O)CN4CCN(c5ccc(Cl)cc5)CC4)CC3)nc2-c2ccc(OC)cc2)cc1,74%
11,O=C(NCCN1CCCCC1)n1cc(-c2ccncc2)c(-c2ccc(Cl)c(O)c2)n1,83.8%
12,CCOC(=O)c1c(NCC(=O)Nc2cccc(Cl)c2)sc2c1CCCC2,73%
13,CCC(C)CC(CC)NCCN1CCN(C(CC)CC(C)CC)C1=S (stereo not given),-43.6% (active)
14,Cn1cc(-c2noc(C(=O)c3cn(C)c4ncccc34)n2)c2ccccc21,-9.42% (active)
15,CCN(CC)C(=O)C[N+](C)(C)CCOC(c1ccccc1)c1ccccc1,109%
16,IP(CCCCCCCCCCSc1n(Cc2ccc3ccccc3c2)c(-c2ccccc2)c(-c2ccccc2)[n+]1Cc1ccc2ccccc2c1)(c1ccccc1)(c1ccccc1)c1ccccc1,-75.3% (active)
17,CC(O)CN(CC(C)O)c1ccc2c(c1)Cc1cc([N+](=O)[O-])ccc1-2 (stereo not given),100%
18,CCOC(=O)CCC(=O)O[C@H]1[C@H](O[C@@H]2[C@@H](C)[C@H](O[C@H]3C[C@@](C)(OC)[C@@H](O)[C@H](C)O3)[C@@H](C)C(=O)O[C@H](CC)[C@@](C)(O)[C@H](O)[C@@H](C)C(=O)[C@H](C)C[C@@]2(C)O)O[C@H](C)C[C@@H]1N(C)C,109%
19,CN1CCN(CCOc2ccc(-c3cnc4c(-c5ccccc5F)cnn4c3)cc2)CC1,45.6%
20,O=c1ccn(C2CCCO2)c(=O)[nH]1 (stereo not given),104%

row,SMILES,growth
1,C/C(=N\NC(=O)C(C)SC(C)C(=O)N/N=C(\C)c1cccnc1)c1cccnc1 (stereo not given),103%
2,Nc1nc(I)c2ncn(C3OC(CO)C(O)C3O)c2n1 (stereo not given),115%
3,CC(C)c1ccc(C(=O)Nc2sc3cc(O)ccc3c2C#N)cc1,12.5%
4,CN(C)c1ccc(/C=C/C2=[N+](C)c3ccccc3C2(C)C)cc1,6.5% (active)
5,Cc1cc(N(CCCNc2ccnc3cc(Cl)ccc23)Cc2ccco2)nc(N2CCN(C)CC2)n1,73.7%
6,COc1ccc(/C=N/NC(=O)c2cnn3c2NC(c2ccccc2)C3)cc1OC (stereo not given),34.8%
7,NC(N)=N/N=C/CO,107%
8,CCOC(=O)c1nn(C2CCCCO2)c2ccc(NS(=O)(=O)c3ccc(C)cc3)cc12 (stereo not given),105%
9,CCN(CC)CCCOc1cccc2c1C(=O)c1cccc(OCCCN(CC)CC)c1C2=O,35.5%
10,CCOC(=O)c1c(C(=O)c2cn(C)c3ccc(Br)cc23)c(-c2cn(C)c3ccc(Br)cc23)n(NC(=O)OC(C)(C)C)c1C,41.5% [100 µM]
11,CC(=O)Oc1ccc(/C(=C(\C)c2ccc(Cl)cc2)c2ccc(OCCN3CCCCC3)cc2)cc1,-25% (active)
12,c1ccc(COCC[P+](c2ccccc2)(c2ccccc2)c2ccccc2)cc1,-10.4% (active)
13,COc1cc(C(=O)c2cc(C(C)=O)c3c4ccccc4ccn23)cc(OC)c1OC,42.1%
14,COc1ccc(-c2cc(C(=O)Nc3ccc(C)cc3)nc3[nH]c(=O)sc23)cc1,66.6%
15,CC(=O)NC1=C(C#N)C(c2ccccc2Cl)c2c(ccc3ccccc23)O1 (stereo not given),14%
16,COc1cc(OC)c2sc(-c3ccc(-n4cncc4-c4ccc(OC)c(OC)c4)cc3)nc2c1,31%
17,Cc1ccc2ccccc2c1C[n+]1ccccc1,50.5%
18,COC(=O)c1[nH]cnc1/N=N/N(C)CCO,87.2%
19,COc1cc(Cn2c(-c3ccccc3)c(Cl)c3c2-c2oncc2CC3)cc(OC)c1,114%
20,CCN(CC)c1ccc(/C=N/NC(=O)Cc2ccc(Nc3ccnc(C(F)(F)F)c3)cc2)c(O)c1,26.1%
